Pol eta inh: blocks human DNA polymerase eta activity; Q9Y253; recombinant Pol eta, fluorescent DNA replication assay; Potency, µM (titrated, usually from 114 µM), for the others: at the highest dose activity change, negative = inhibition, hits mostly inhibitors; 390,000 compounds, 1.2% hits; AID 588591; note: % is set by controls: 0 for no effect and ±100 for the full control effect
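Fluorescent replication assay: 50 nM final substrate added after a 15 min room-temperature compound preincubation with 10 nM enzyme. Signal taken at 0 min and again at 10 min.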
Pol beta inh: inhibitors of human DNA polymerase beta | Pol beta primer extension/strand displacement, fluorescence kinetic | Potency, µM (titrated, usually from 114 µM), for inactives: top-dose activity change, negative = inhibition, actives largely listed as inhibitors | 340,000 compounds, 1.3% hits | AID 485314; note: % is set by controls: 0 for no effect and ±100 for the full control effect
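10 nM enzyme + cpd, 15 min RT; start with substrate 50 nM final; read 0 min and after 10 min RT. Corrected, normalized data; 4-parameter Hill curve fit.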
POLK inh: DNA polymerase kappa (human) inhibition; Potency, µM (series often up to 107 µM), without a hit: top-dose activity, negative = inhibition, usual class: inhibitors; AID 588579; 400,000 compounds, 0.53% hits; Q9UBT6; purified Pol kappa, fluorescent DNA synthesis assay, 10 min; note: % is set by controls: 0 for no effect and ±100 for the full control effect
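Pol kappa 10 nM + cpd, 15 min RT; start w/ substrate 50 nM final; fluorescence kinetic read, 0 and 10 min. Neg ctrl: buffer, no enzyme.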
GLS inh: glutaminase GLS (human) inhibition. O94925. 410,000 compounds, 0.21% hits. GLS enzymatic activity, qHTS titration. Potency, µM (titrated, usually from 45.5 µM), for the others: top-dose activity change, negative = inhibition, usual class: inhibitors. AID 624170; note: % is set by controls: 0 for no effect and ±100 for the full control effect
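Coupled fluorescence readout: glutamate oxidase/HRP/Amplex Red detect glutamate formed by hKGA from L-glutamine (1 mM solution added). Buffer 45 mM KH2PO4 pH 8.2, 0.02% Tween-20; reads at t0 and 30 min RT.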
POLI inh: blocks human DNA polymerase iota activity. Q9UNA4. Pol iota fluorescent replication assay, 10 min. Potency, µM (doses to about 115 µM), inactives show top-dose activity, negative = inhibition, hits mostly inhibitors. 390,000 compounds, 1% hits
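Pol iota at 10 nM preincubated 15 min with compounds at room temperature; reaction started with fluorescent substrate, 50 nM final. Fluorescence read kinetically at 0 and 10 min; buffer-only wells as negative control.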
APE1 inh: inhibitors of human APE1 endonuclease. Potency, µM (series often up to 65.8 µM), for the others: at the highest dose activity change, negative = inhibition, actives largely listed as inhibitors. P27695. recombinant APE1, TAMRA/BHQ-2 abasic DNA cleavage fluorescence. 350,000 compounds, 0.35% hits;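 note: plate controls were vehicle for no effect and reference inhibitor for full effect; nearly all actives have a fitted effect of over 55% in size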
Target sequence (P27695 whole entry, looked up): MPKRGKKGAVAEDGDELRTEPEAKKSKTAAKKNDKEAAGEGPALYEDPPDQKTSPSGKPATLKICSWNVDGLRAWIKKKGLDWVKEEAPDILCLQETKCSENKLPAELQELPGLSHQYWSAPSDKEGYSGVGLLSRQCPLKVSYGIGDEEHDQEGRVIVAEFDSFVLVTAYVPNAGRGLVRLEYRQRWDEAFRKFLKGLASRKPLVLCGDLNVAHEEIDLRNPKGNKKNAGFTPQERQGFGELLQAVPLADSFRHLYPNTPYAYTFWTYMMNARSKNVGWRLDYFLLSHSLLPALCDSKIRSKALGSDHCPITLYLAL
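Substrate: short duplex with […] THF abasic site, 5'-TAMRA and 3'-BHQ-2, 50 nM final. APE1 at 0.75 nM, preincubated 15 min RT with compound. Fluorescence increase from first to third read measured activity.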
* marks the source's active call; other numbers are inactive results; ! = a repeat was not active; [ ] = remark or other dose. Sampled rows, rich in hits. Any-hit rate of the full collection: about 2.4%. Calls come from the whole dose curve; as a rule, active = well fitted curve in the direction sought with a large enough effect; inconclusive = small, poorly fitted or top-dose-only effect, or another doubt; inactive = no such curve, though single readings can be large; an effect the other way counts as inactive or inconclusive. Potency is the fitted concentration of half-maximal effect.

Screening COc1cccc(C2CC(=O)N(c3ccc(F)cc3)C3=C2C(=O)OC3)c1OC (stereo unspecified) returned Pol beta inh 23%, POLK inh 3%, GLS inh -3% and POLI inh inconclusive.
For CN(C)C(=O)c1cc(C(=O)c2ccccc2C(F)(F)F)c[nH]1 the results were Pol eta inh -15%, Pol beta inh 32%, POLK inh -1%, GLS inh -1%, POLI inh 92% and APE1 inh 1%.
For Cn1c(N)c(C(=O)COC(=O)c2cc(-c3ccco3)nc3ccccc23)c(=O)n(Cc2ccccc2)c1=O the results were Pol beta inh 20µM* and APE1 inh inconclusive.
For O=C(Nc1cccc([N+](=O)[O-])c1)c1ccc2c(c1)C(=O)N(c1ccccn1)C2=O the results were Pol eta inh -20%, Pol beta inh 45µM*, POLK inh -11%, GLS inh 4%, POLI inh -13% and APE1 inh inconclusive.
`Cc1c(Cl)c([N+](=O)[O-])nn1CCCC(=O)Nc1ccc(Cl)cc1Cl` gave Pol eta inh -6%, Pol beta inh 0%, POLK inh -19%, GLS inh 7%, POLI inh -18% and APE1 inh -2%.
For CCc1ccccc1N1CC(C(=O)Nc2cc(S(=O)(=O)N3CCCC3)ccc2Cl)CC1=O (stereo unspecified) the results were Pol eta inh 16µM*, POLK inh inconclusive, GLS inh 2%, POLI inh 50µM* and APE1 inh -8%.
Screening CCOc1cc(/C=C2\SC(=Nc3ccc(F)cc3)N(c3ccc(F)cc3)C2=O)ccc1OCC(=O)O returned Pol beta inh -19% and APE1 inh 2%.
`Oc1ccc(NCc2cccs2)cc1` gave Pol eta inh -18%, Pol beta inh 43%, POLK inh -12%, GLS inh 11µM*, POLI inh 32µM* and APE1 inh 15%.
Screening Cc1ccc(CSC2=Nc3ccccc3C3=NC(CC(=O)NCc4ccco4)C(=O)N23)cc1 (stereo unspecified) returned Pol eta inh inconclusive, Pol beta inh 25µM*, POLK inh inconclusive, GLS inh -21%, POLI inh inconclusive and APE1 inh -11%.
Screening Cc1ccc(Cc2c(C3CCCCC3)nc3ccc(C)cn23)cc1 returned GLS inh -10%.
For O=C(Nc1nc(-c2cccs2)cs1)c1ccc([N+](=O)[O-])o1 the results were Pol eta inh 79µM*, POLK inh -13%, GLS inh 6%, POLI inh inconclusive and APE1 inh -8%.
`CC(C)(C)c1cc(/C=C(\C#N)C(N)=S)cc(C(C)(C)C)c1O` gave Pol eta inh -11%[57.1 µM], Pol beta inh -7%[57.1 µM], POLK inh -5%[60.1 µM], POLI inh inconclusive and APE1 inh inconclusive.
`Cc1[nH]n(-c2ccccc2)c(=O)c1C(=O)c1ccccc1` gave Pol eta inh inconclusive, Pol beta inh -4%, POLK inh -7%, GLS inh -2%, POLI inh inconclusive and APE1 inh 2%.
CCOc1ccc2[nH]c(=O)c(CN(Cc3nnnn3Cc3ccco3)C3CCCCC3)cc2c1 was read as Pol eta inh 1%, Pol beta inh 20µM*, POLK inh -13%, GLS inh -2%, POLI inh 6% and APE1 inh -2%.
`C=CCc1ccccc1OCCSc1nc(-c2cccs2)nc2cc(=O)[nH]n12` gave Pol eta inh 79µM*, Pol beta inh 25µM*, POLK inh inconclusive, GLS inh inconclusive and POLI inh inconclusive.
For Cc1ccc(S(=O)(=O)N2CCN(c3nc(-c4cccs4)nc4nc[nH]c34)CC2)cc1 the results were POLK inh 11% and POLI inh -4%.
For O=c1cc(O)c2c(=O)n(Cc3ccccc3)c3ccccc3c2o1 the results were Pol eta inh inconclusive, Pol beta inh 25µM*, POLK inh -8%, GLS inh 23%, POLI inh inconclusive and APE1 inh -7%.
`COc1ccc(NC(=O)N(C)C[C@H]2Oc3ccc(NC(=O)C4CCCCC4)cc3C(=O)N([C@H](C)CO)C[C@@H]2C)cc1` gave Pol eta inh -15%, POLK inh 3%, GLS inh 14%, POLI inh 15% and APE1 inh -7%.
Screening CC(=O)Oc1cc2c3c(c1)/C(=C1/SC(=S)NC1=O)C(=O)N3C(C)(C)C=C2C returned Pol eta inh 79µM*, Pol beta inh inconclusive, POLK inh -22%, GLS inh 1%, POLI inh inconclusive and APE1 inh inconclusive.
For O=C(CN1C(=O)NC(Cc2ccccc2)C1=O)Nc1ccccc1 (stereo unspecified) the results were Pol eta inh -13%, Pol beta inh 1%, POLK inh 5%, GLS inh -1%, POLI inh 0% and APE1 inh 7%.
For CCOc1cccc(CNc2ccc(O)cc2)c1OCc1ccc(Cl)cc1Cl the results were Pol eta inh inconclusive, Pol beta inh -1%, POLK inh -18%, GLS inh 10%, POLI inh 3.2µM* and APE1 inh inconclusive.
Screening C=C(CC[C@]12OC(C(=O)O)C(O)(C(=O)O)C(C(=O)O)(O1)C(OC(=O)/C=C/[C@@H](C)C[C@@H](C)CC)C2O)[C@@H](OC(C)=O)[C@H](C)Cc1ccccc1 (stereo partly specified) returned POLK inh 79µM* and POLI inh inconclusive.
For CCCCC(NC(=O)Cc1c(C)c2cc3c(C)c(C)oc3c(C)c2oc1=O)C(=O)O (stereo unspecified) the results were Pol eta inh -6%, Pol beta inh -14%, POLK inh -15%[60.1 µM], GLS inh 6%, POLI inh inconclusive and APE1 inh 13%.
For CCOC(=O)c1c(O)c2c([nH]c1=O)CCCC2 the results were Pol eta inh -6%, Pol beta inh 14%, POLK inh -9%, GLS inh -2%, POLI inh -12% and APE1 inh -3%.
CC1=NN(c2ccccc2)C(=O)/C1=C\C=C\c1ccccc1 was read as Pol eta inh 79µM*, Pol beta inh inconclusive, POLK inh -16%, GLS inh inconclusive, POLI inh inconclusive and APE1 inh 1%.

Screening data from PubChem BioAssay.
